HCMV antiviral: qHTS Assay for inhibitors of the human cytomegalovirus (HCMV); 410,000 tested, 4.5% active; HFF cells, HCMV-luciferase reporter, 72 h; hits give low values; activity change, negative = inhibition, % at 57.5 µM; AID 1259415, 2018; in the data active means activity change below about -60%; inconclusive means no clear call, values can overlap the other calls; inactive means above about -39%
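After 16 h attachment at 37C, HFF cells received test compound and HCMV-luciferase (1 PFU/cell); reporter luminescence read 72 h later, data normalized against buffer-only and known inhibitor Salinomycin.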
MARV entry inh: qHTS for inhibitors of binding or entry into cells for Marburg Virus; Marburg virus pseudotyped entry inhibition, cell reporter; Potency, µM (top dose mostly 37.8 µM), for the others: at the top dose activity change, negative = inhibition, actives largely listed as inhibitors; 300,000 tested, 1.8% active; calls by dose curve; tested in HEK293 cells; further: potency means the concentration at half of the fitted maximal effect
VACV Venus inh: qHTS for Stage-Specific Inhibitors of Vaccinia Orthopoxvirus: Venus Reporter Primary qHTS; Vaccinia virus Venus reporter expression, fluorescence; Potency, µM (series often up to 36.5 µM), for inactives: at the top dose activity change, negative = inhibition, actives largely listed as inhibitors; 330,000 tested, 0.46% active; calls by dose curve; tested in A549 cells; further: potency means the concentration at half of the fitted maximal effect; nearly all actives have a fitted effect of over 30% in size
FMDV antiviral: High Throughput Screening for Foot and Mouth Disease Virus Antivirals. FMDV antiviral cell-based qHTS. Potency, µM (top dose mostly 57.9 µM), for the others: top-dose activity change, negative = inhibition, usual class: inhibitors. 410,000 tested, 1.2% active. AID 1159524, 2015; calls by dose curve; tested in HEK293T cells; further: read-out not given here; potency means the concentration at half of the fitted maximal effect; nearly all actives have a fitted effect of over 45% in size
VACV mCherry inh: qHTS for Stage-Specific Inhibitors of Vaccinia Orthopoxvirus: mCherry Reporter Primary qHTS. Potency, µM (top dose mostly 36.5 µM), for the others: at the top dose activity change, negative = inhibition, hits mostly inhibitors. 310,000 tested, 0.63% active. Vaccinia virus mCherry reporter infection, fluorescence; calls by dose curve; tested in A549 cells; further: potency means the concentration at half of the fitted maximal effect; nearly all actives have a fitted effect of over 35% in size
LASV entry inh: qHTS for Inhibitors of binding or entry into cells for Lassa Virus; 300,000 tested, 1.2% active; Potency, µM (top dose mostly 37.9 µM), for the others: at the top dose activity change, negative = inhibition, usual class: inhibitors; Lassa virus pseudotype entry inhibition, cell reporter; AID 540256, 2011; calls by dose curve; tested in HEK293 cells; further: potency means the concentration at half of the fitted maximal effect; nearly all actives have a fitted effect of over 50% in size
Numbers without * were called inactive; i = inactive; ? = inconclusive; . = no result given; ! = not active in a repeat; [ ] = dose if it differs, or a comment. An excerpt weighted towards active compounds, which were near 6.5% of everything screened. On the % scale 0 is the no-effect control and ±100 the full control effect.

SMILES	HCMV antiviral	MARV entry inh	VACV Venus inh	FMDV antiviral	VACV mCherry inh	LASV entry inh
Cc1ccccc1C(=O)Nc1cccc(C(=O)N/N=C/c2cc(Cl)cc([N+](=O)[O-])c2O)c1	-22	.	.	-6%	.	.
O=C(O)CSc1nnc(-c2cccc(S(=O)(=O)N3CCCCC3)c2)o1	7	18%[46.1 µM]	-3%	-9%	9%	5%
CN1CCN(Cc2nc3ccccc3c(=O)n2Cc2nc(-c3ccc4ccccc4c3)cs2)CC1	-76*	?	13µM*	?	?	?
COc1ccc(-c2csc3ncnc(N4CCN(S(=O)(=O)c5cccs5)CC4)c23)cc1	-71*	?	-12%	-17%	i	?
COc1cc(OC)c2c(-c3cccc(-c4ccc(C(C)=O)cc4)c3)cc(=O)oc2c1	.	.	-7%	-2%	-33%	.
CCN(Cc1ccccc1)C(=O)CCNS(=O)(=O)c1ccc2c(c1)CC(C)N2C(C)=O (centres undefined)	-72*!	.	-6%	-5%	-11%	-42%[46.1 µM]
COc1cc(CNC(=O)c2ccc3c(c2)c(C)c(C)n3Cc2cccc(C)c2)cc(OC)c1OC	-87*	.	-4%	0%	-25%	3%[46.1 µM]
CC1(C)CC(=O)c2cc(C(=O)N3CCCC(C)(C)C3)c(=O)n(-c3ccccc3)c2C1	-77*	4%	-12%	17%	.	0%
O=C(C1CCN(S(=O)(=O)c2cccc3nonc23)CC1)N1CCN(c2cccc(Cl)c2)CC1	-34	.	-7%	-13%	-12%	?
Cc1cccc(NCC(=O)N/N=C\c2ccc[nH]2)c1	19	7.1µM*	8%	0%	?	?
Cc1ccc2nc(CSc3nnc4ccccn34)cc(=O)n2c1	14	11%[46.1 µM]	-3%	34%	1%	17%
COc1ccc(C[C@H]2CN3C(=NC[C@H]3Cc3ccccc3)N2CCNC(=O)CCC2CCCCC2)cc1	?	.	?	-22%	11µM*	.
CCc1ccccc1NC(=O)C1CCCN(c2cnccn2)C1 (centres undefined)	-2	?	-3%	0%	-3%	7%[46.1 µM]
Cc1nn(-c2ccccc2)c(N)c1Sc1ccccc1[N+](=O)[O-]	0	?	-20%	?	-17%	6.3µM*
Cc1ccccc1NC(=O)CN1C(=O)N/C(=C/c2cccn2-c2cccc(C(=O)O)c2)C1=O	.	-2%[46.1 µM]	.	.	.	.
N#CCCn1cc(/C=C2\NC(=S)N(c3ccccc3)C2=O)c(-c2ccc(F)cc2)n1	-63*	?	-13%	-26%	?	-16%[46.1 µM]
COc1ccc(CN2CCN(C(=O)CCC(=O)Nc3nnc(C4CCCCC4)s3)CC2)cc1F	-73*	-28%[46.1 µM]	-18%	?	-11%	-3%[46.1 µM]
CCCN1C(=O)C(=O)c2cc(C)ccc21	-39	.	-3%	19%	i	.
COc1ccccc1CNC(=O)CCCn1c(=O)c2cccn2c2ccccc21	-9	.	-11%	?	i	2%[46.1 µM]
COc1ccc2nc(Nc3nc(CSc4ccc(C)cc4)cc(=O)[nH]3)nc(C)c2c1	-67*	-1%[46.1 µM]	-1%	4%	9%	8%
O=C(NNc1ccccc1)c1sc2ccccc2c1Cl	.	.	-18%	.	-12%	.
COc1ccc(Cl)c(-c2cc(C(=O)Nc3ccc(C)c(NS(C)(=O)=O)c3)[nH]n2)c1	-40	.	?	?	-17%	.
Cc1ccc(S(=O)(=O)N2CCN(Cc3ccccc3)CC2)c(C)c1N(C)S(=O)(=O)c1ccccc1	-81*	?	-19%	-28%	-25%	?
CCN(CC)S(=O)(=O)c1ccc2[nH]cc(C(=O)NCCCN3CCCCC3C)c(=O)c2c1 (centres undefined)	-73*	9%	-7%	.	-1%	-13%
Cc1cc(O)c(-c2cc(C(=O)Nc3sc4c(c3C(=O)NCc3ccco3)CCC4)[nH]n2)cc1C	-24	.	0%	-4%	?	.
SMILES	HCMV antiviral	MARV entry inh	VACV Venus inh	FMDV antiviral	VACV mCherry inh	LASV entry inh
CCOC(=O)N1CCc2c(sc(NCc3ccc(OCC)cc3)c2C(=O)Nc2ccc(OC)cc2OC)C1	-80*	.	-9%	?	-14%	?
COc1cccc(CN(C)C(=O)c2cccc(S(=O)(=O)N3CCN(c4ccccc4)CC3)c2)c1OC	-70*	0%	.	18µM*	.	.
CC1CCN(C(=S)Nc2ccc(SC(F)F)cc2)CC1	-37	-24%	-15%	25%	-26%	-8%
CC1CCCCN1S(=O)(=O)c1ccc(S(=O)(=O)N2CCCC2)cc1 (centres undefined)	-16	-10%[46.1 µM]	-8%	-9%	-10%	-1%[46.1 µM]
Cc1ccc(-c2csc(N3CCC(NS(=O)(=O)c4ccc5c(c4)OCCO5)CC3)n2)cc1	-85*	?	8.9µM*	?	?	?
COc1cccc(OC)c1CN1CCC2(CCC(CNC(=O)c3ccn(C)n3)O2)CC1 (centres undefined)	.	.	-13%	-5%	i	.
O=C(Nc1ncccn1)c1cc(-c2ccc(F)cc2)nc2ccccc12	-31	3%[46.1 µM]	-11%	32µM*	-20%	5%[46.1 µM]
COc1ccc(CNC(=O)C(c2ccc(C)o2)N(Cc2cccs2)C(=O)Cc2cccs2)cc1 (centres undefined)	-15	?	-25%	19%	?	11µM*
CCOC(=O)c1c(C)oc2nc(C)nc(N3CCN(c4ccc(C)cc4C)CC3)c12	15	.	-9%	9%	-12%	-11%[46.1 µM]
CC(/C=C/c1ccccc1)=N\NC(N)=S	-5	?	?	-8%	4µM*	-18%
Cc1nnsc1S(=O)c1ccc(Cl)cc1 (centres undefined)	?	.	.	-22%	.	.
COc1ccc(-n2nnnc2C2CCN(S(=O)(=O)c3cc(Cl)ccc3OC)CC2)cc1	-78*	?	?	?	-29%	-8%[46.1 µM]
CC(=O)Oc1ccc(-c2csc(Nc3cccnc3)n2)cc1	-102*	?	-8%	15%	-10%	3%
O=C1c2ccccc2C(O)(C2N=CC=N2)N1CCc1ccccc1 (centres undefined)	.	10%	.	.	.	.
COc1ccc(S[C@]2(c3nc(C)no3)CC(=O)N(S(=O)(=O)c3ccc(F)cc3)[C@@H]2c2ccc(OC)cc2)cc1	-18	.	.	.	.	.
COC(=O)C1=CO[C@@H](C)[C@H]2CN3CCc4c([nH]c5ccccc45)[C@@H]3C[C@H]12	-68*	.	-16%	?	-16%	.
NNC(=O)/C(=N/Nc1ccccc1)S(=O)(=O)c1ccc(Cl)cc1	-26	?	-29%	-22%	?	16µM*

Compound activity as filed in PubChem.
